Among the data in PubChem BioAssay (EPA / NIEHS) are AC50 and outcome values, retold here.

Usually AC50 stands for the midpoint of the concentration-response curve, whichever way the signal moves.

Holding throughout (conditions): primary human HUVEC with PBMC; actives raise or lower the signal
Read-out in test [1]: Interleukin-1 alpha (IL1a), IL1A (gene 3552)
Briefly: BSK_LPS_IL1a: BioMAP Diversity Plus: LPS Assay for Interleukin-1 alpha (IL1a) Biomarker Activity (AID 2283080). In short, it runs like this: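 Primary human HUVEC and PBMC co-culture stimulated with LPS is dosed and harvested at 24 h. Both increases and decreases in ELISA-measured IL-1a are scored relative to DMSO.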

Read-out in test [2]: Monocyte Chemoattractant Protein-1 (MCP1), CCL2 (gene 6347)
Nature of the test: BSK_LPS_MCP1: BioMAP Diversity Plus: LPS Assay for Monocyte Chemoattractant Protein-1 (MCP1) Biomarker Activity (AID 2283081).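 As to AC50: secreted MCP-1 protein quantified by ELISA in culture supernatant.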 In short, it runs like this:
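Values derive from bidirectional fitting against DMSO of ELISA-measured MCP-1 in a human primary endothelial and mononuclear cell co-culture, 24 h after chemical addition under LPS activation.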

A short description of test [3]: BSK_LPS_PGE2: BioMAP Diversity Plus: LPS Assay for Prostaglandin E2 (PGE2) Biomarker Activity (AID 2283082).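 As to AC50: secreted prostaglandin E2 measured by ELISA in LPS-stimulated co-culture.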 In a few lines:
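Endpoint derived from bidirectional curve fitting versus DMSO of ELISA-measured PGE2 in LPS-stimulated human primary vascular co-culture (HUVEC with PBMC) harvested at 24 h.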

Read-out in test [4]: Macrophage colony-stimulating factor (MCSF), CSF1 (gene 1435)
Nature of the test: BSK_LPS_MCSF: BioMAP Diversity Plus: LPS Assay for Macrophage colony-stimulating factor (MCSF) Biomarker Activity (AID 2283083). In a few lines:
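Bidirectional fit versus DMSO of ELISA-measured M-CSF in co-cultured human umbilical vein endothelial cells and PBMC, sampled 24 h after dosing.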

Read-out in test [5]: Tissue Factor, F3 (gene 2152)
Nature of the test: BSK_LPS_TissueFactor: BioMAP Diversity Plus: LPS Assay for Tissue Factor Biomarker Activity (AID 2283084). In a few lines:
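Read-out: CD142 ELISA, 24 h. System: LPS-driven human endothelial/PBMC co-culture. Analysis: up- or down-signal fitted against DMSO.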

Read-out in test [6]: Tumor necrosis factor (Homo sapiens) (UniProt P01375)
Briefly: BSK_LPS_TNFa: BioMAP Diversity Plus: LPS Assay for Tumour Necrosis Factor alpha (TNFa) Biomarker Activity (AID 2283085).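 As to AC50: TNFa protein level quantified by ELISA in the co-culture.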 In a few lines: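 Primary human vascular co-culture of HUVEC and PBMC; TNFa ELISA 24 h after treatment, analysed as increase or decrease relative to DMSO control.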

Read-out in test [7]: Vascular cell adhesion molecule 1 (VCAM1), VCAM1 (gene 7412)
Briefly: BSK_LPS_VCAM1: BioMAP Diversity Plus: LPS Assay for Vascular cell adhesion molecule 1 (VCAM1) Biomarker Activity (AID 2283086). In a few lines: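 Primary human vascular co-culture (umbilical vein endothelium plus PBMC) stimulated with LPS received chemical; 24 h later VCAM-1 was read by ELISA. Overt cytotoxicity was assessed by sulforhodamine B staining of parallel cultures at the same time point.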

Read-out in the next test: CD38, CD38 (gene 952)
Nature of the test: BSK_SAg_CD38: BioMAP Diversity Plus: SAg Assay for CD38 Biomarker Activity (AID 2283087). In a few lines:
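Fluorescence ELISA of cell-surface CD38 served as the read-out, with either increase or decrease fitted against DMSO controls. Cells were a human umbilical vein endothelium plus PBMC co-culture under SEB/TSST-1 stimulation, measured 24 h after dosing.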

Read-out in the next test: CD40, CD40 (gene 958)
Nature of the test: BSK_SAg_CD40: BioMAP Diversity Plus: SAg Assay for CD40 Biomarker Activity (AID 2283088). In a few lines:
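Endpoint derived by fitting increases or decreases versus DMSO controls. CD40 is detected by fluorescence ELISA in a human vascular co-culture of endothelium and PBMC at 24 h.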

Read-out in the next test: CD69, CD69 (gene 969)
Nature of the test: BSK_SAg_CD69: BioMAP Diversity Plus: SAg Assay for CD69 Biomarker Activity (AID 2283089).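 As to AC50: cell surface CD69 protein quantified by ELISA with fluorescence detection.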 In a few lines:
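HUVEC co-cultured with PBMC were dosed with chemical, and CD69 was measured by ELISA with fluorescence read-out 24 h later. Bidirectional curve fitting used DMSO as negative control and activity baseline.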

Several values for one entry are separate records, joined by “and”; a condition that tells them apart may be missing. Equal entries are not always repeated. Where a structure was tested more than once in an assay, its records may differ in their call. Activity calls are given as the source filed them. The calls were made as follows: active = hit-call score of the fitted dose curve at least 0.9, where 1 is the maximum; inactive = score below 0.9.

Chain of Tumor necrosis factor (Homo sapiens) (P01375 whole entry, looked up): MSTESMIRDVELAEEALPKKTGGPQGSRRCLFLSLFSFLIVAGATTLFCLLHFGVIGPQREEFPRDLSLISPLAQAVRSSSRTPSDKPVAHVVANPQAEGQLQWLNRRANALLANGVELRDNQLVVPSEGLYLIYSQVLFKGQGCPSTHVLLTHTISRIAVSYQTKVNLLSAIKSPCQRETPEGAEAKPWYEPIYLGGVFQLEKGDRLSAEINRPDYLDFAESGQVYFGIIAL

On to `C=CC(=O)OCC(F)(F)C(F)F`, for which the concentration at half-maximal activity (AC50) is 40 µM (active) and 35.4 µM (active) in test [1]; 20.8 µM (active) in [2]; 39.4 µM (active) and 31.6 µM (active) in test [3]; 30 µM (active) in [4]; 54.6 µM (active) and 54 µM (active) in test [6]; 38 µM (active) and 24.3 µM (active) in test [7]. In addition, the AC50 with CD38, CD38 (gene 952) is 24.2 µM (active) and 36.9 µM (active); in the test with CD40, CD40 (gene 958) it was 37.2 µM (active) and 35.3 µM (active); in the test with CD69, CD69 (gene 969) it was 38.5 µM (active) and 30 µM (active). Moreover, the outcome in test [2], in test [4] and in [5] was inactive.

For `CC(O)C(F)(F)C(F)(F)F` (stereo not drawn), the outcome in [1], in [2], in [3], in [4], in [5] and in [6] was inactive. In addition, the outcome in test [7] is “inactive”; in the test with CD38, CD38 (gene 952) it was “inactive”; with CD40, CD40 (gene 958) it was “inactive”; in the test with CD69, CD69 (gene 969), “inactive”. In test [5], the AC50 was 5.95 µM (active).

On to `CCCCCCCc1ccc(O)cc1`, for which the AC50 in [1] is 31.2 µM (active); in test [2] it was 36.5 µM (active); in test [3], 2950 nM (active); in test [4], 32 µM (active); in test [5], 38.1 µM (active); in test [6] it was 30.8 µM (active). The AC50 in test [7] was 36.2 µM (active); with CD38, CD38 (gene 952) it was 35.7 µM (active); with CD40, CD40 (gene 958), 35.6 µM (active); with CD69, CD69 (gene 969), 39.2 µM (active).

As for `Nc1ccc([N+](=O)[O-])cc1Cl`, the outcome in test [1], in [2], in test [3], in [4], in test [5] and in test [6] was inactive. For the same compound, the outcome in [7] was “inactive”; in the test with CD38, CD38 (gene 952) it was “inactive”; in the test with CD40, CD40 (gene 958), “inactive”; with CD69, CD69 (gene 969), “inactive”.

On to `COP(=O)(CCC(=O)NCO)OC`, for which the outcome in test [1], in test [2], in test [3], in test [4], in [5] and in [6] was inactive. Moreover, the outcome was “inactive” in test [7]; “inactive” with CD38, CD38 (gene 952); “inactive” with CD40, CD40 (gene 958); “inactive” in the test with CD69, CD69 (gene 969).

As to `CC(C)Nc1ccc(Nc2ccccc2)cc1`, the AC50 is 9.74 µM (active) in [1]; 10.1 µM (active) in test [2]; 16.6 nM (active) in test [3]; 8.91 µM (active) in test [4]; 8.74 µM (active) in [5]; 12.7 µM (active) in test [6]. The AC50 was 10.2 µM (active) in [7]; 4.14 µM (active) with CD38, CD38 (gene 952); 13.1 µM (active) with CD40, CD40 (gene 958); 3.37 µM (active) with CD69, CD69 (gene 969).

For the compound `CCCCC(CC)COP(=O)(Oc1ccccc1)Oc1ccccc1` (stereo not drawn), the AC50 was 20 µM (active) in [1]; 7.43 µM (active) in [2]; 8.19 µM (active) in test [4]; 20 µM (active) in [6]; 13 µM (active) in test [7]; 20 µM (active) with CD38, CD38 (gene 952). Besides, the AC50 was 20 µM (active) with CD40, CD40 (gene 958) and 13.3 µM (active) with CD69, CD69 (gene 969). Moreover, the result in test [3] and in [5] was inactive.

`CN(C)C(=O)Cl`: the outcome in test [1], in test [2], in test [3], in [4], in [5] and in test [6] was inactive. The outcome was “inactive” in test [7]; “inactive” with CD38, CD38 (gene 952); “inactive” in the test with CD40, CD40 (gene 958); “inactive” with CD69, CD69 (gene 969).

For `CCOS(=O)(=O)OCC`, the result in [1], in [2], in [3], in test [4], in test [5] and in test [6] was inactive. Further, the outcome in test [7] is “inactive”; with CD38, CD38 (gene 952), “inactive”; with CD40, CD40 (gene 958), “inactive”; in the test with CD69, CD69 (gene 969), “inactive”.

As for `c1ccc2c(c1)sc1ccccc12`, the result in test [1], in test [2], in test [4], in [5], in test [6] and in [7] was inactive. The outcome with CD38, CD38 (gene 952) was “inactive”; with CD40, CD40 (gene 958), “inactive”; with CD69, CD69 (gene 969), “inactive”. Further, in test [3], the AC50 was 596 nM (active).
